Laboratory results taken from PubChem BioAssay AID743364 (National Center for Advancing Translational Sciences (NCATS), 2014).
Unmarked numbers belong to inactive results. The source made the active and inactive calls. Calls follow the shape of the dose curve; as a rule, active = well fitted curve in the direction sought with a large enough effect; inactive = no such curve, though single readings can be large or run the other way. Where a SMILES comes first, the peptide text is derived from it. [ ]: non-standard residue; d: D form. Orn = NCCC[C@H](N)C(=O)O

Assay: qHTS profiling of inhibitors of Plasmodium falciparum (3D7) proliferation (acoustic dispense)
Conditions: P. falciparum 3D7 in erythrocytes, SYBR Green, 72 h; series mostly up to 49.8 µM
From the text: Plasmodium falciparum is a virulent malarial parasite that kills 1-2 million people worldwide each year. Transmitted by mosquitoes, the sporozoite form of the parasite enters the blood stream to infect hepatocytes, where they become merozoites that infect red blood cells (erythrocytes). Within erythrocytes, merozoites begin a […] cycle of growth and division, after which the parasite is released to infect new red blood cells. Gametocytes, which form within erythrocytes as well, circulate in the bloodstream and are ingested by the mosquito, thereby completing the life cycle. To profile malarial isolates for differential chemical responses and to identify inhibitors of malarial growth, an assay that measures P. falciparum growth and replication within erythrocytes was employed. This assay uses a DNA binding fluorescent dye (SYBR Green) to detect parasite DNA following cell lysis. Because mature erythrocytes lack DNA, only Plasmodium-derived DNA is detected.
The SYBR Green viability assay was adapted from a method described previously (Plouffe et al., 2008). For screening 3 ul culture medium was dispensed into 1536 well black clear bottom plates (Aurora Biotechnologies) using a Multidrop Combi (Thermo Fisher Scientific Inc.), 23 nL of compounds in DMSO were added by an acoustic dispenser (EDC Biosystems), and 5 ul of erythrocytes infected with P. falciparum (0.3% parasitemia, 2.5% hematocrit final concentration) were added. The plates were incubated at 37 C in a humidified incubator in 5% CO2 for 72 h, and 2 ul lysis buffer (20 mM Tris HCl, 10 mM EDTA, 0.16% saponin, 1.6% triton X, 10X SYBR Green I supplied as 10,000X […] by Invitrogen) was added to each well. The plates were mixed for 25 sec with gentle shaking and incubated overnight at room temperature in the dark. The following morning, fluorescence intensity at 485(14) nm excitation and 535(25) nm emission wavelengths was measured on an EnVision (Perkin Elmer) plate reader. Plate reads were normalized relative to the control inhibitor (0.29 uM artemisinin) and vehicle (DMSO) wells present on each plate and then corrected by an algorithm using vehicle-only control plates at the beginning and end of the compound plate stack.
With `Cc1cnc(Nc2ccc(CN3CCOCC3)cc2)nc1Nc1cccc(S(=O)(=O)NC(C)(C)C)c1` the outcome was “inactive”. With `COC1=C2C[C@@H](C)C[C@H](OC)[C@@H](O)[C@@H](C)C=C(C)[C@H](OC(N)=O)[C@@H](OC)C=CC=C(C)C(=O)NC(=CC1=O)C2=O` the outcome was “inactive”. With `CN(Cc1cnc2nc(N)nc(N)c2n1)c1ccc(C(=O)N[C@@H](CCC(=O)O)C(=O)O)cc1` the outcome was “inactive”. With `Nc1cccc(-c2csc(NC(=O)CCCCCCC(=O)NO)n2)c1` the outcome was “inactive”. In the case of `CCC(=O)N1CCN(c2ccc(-n3c(=O)ccc4cnc5ccc(-c6cnc7ccccc7c6)cc5c43)cc2C(F)(F)F)CC1`, the outcome is reported as “inactive”. With `CC(C)C[C@@H]1NC(=O)[C@H](CCCN)NC(=O)[C@H](C(C)C)NC(=O)[C@@H]2CCCN2C(=O)[C@@H](Cc2ccccc2)NC(=O)[C@H](CC(C)C)NC(=O)[C@H](CCCN)NC(=O)[C@H](C(C)C)NC(=O)[C@@H]2CCCN2C(=O)[C@@H](Cc2ccccc2)NC1=O` (cyclo(V[Orn]L[dF]PV[Orn]L[dF]P)) the outcome was “inactive”. For `CC[C@@]1(O)C[C@H](O[C@H]2C[C@H](N(C)C)[C@H](O[C@H]3C[C@H](O)[C@H](O[C@H]4CCC(=O)[C@H](C)O4)[C@H](C)O3)[C@H](C)O2)c2c(cc3c(c2O)C(=O)c2c(O)cccc2C3=O)[C@@H]1C(=O)OC`, the outcome was “inactive”. For `O[C@H](c1cc(C(F)(F)F)nc2c(C(F)(F)F)cccc12)[C@H]1CCCCN1`, the outcome was “inactive”. With `COc1ccc(-c2ccc3ncc4c(c3c2)n(-c2ccc(N3CCNCC3)c(C(F)(F)F)c2)c(=O)n4C)cn1` the outcome was “inactive”. In the case of `CN[C@@H](C)C(=O)N[C@H]1CCCC[C@H]2CC[C@@H](C(=O)N[C@@H](c3ccccc3)c3cn(CCCCc4ccc(CCCCn5cc([C@@H](NC(=O)[C@@H]6CC[C@@H]7CCCC[C@H](NC(=O)[C@H](C)NC)C(=O)N76)c6ccccc6)nn5)cc4)nn3)N2C1=O`, the outcome is reported as “inactive”. In the case of `CCc1cc(Nc2nccc(-c3c(-c4ccc(OC)c(C(=O)Nc5c(F)cccc5F)c4)nc4ccccn34)n2)c(OC)cc1N1CCC(N2CCN(S(C)(=O)=O)CC2)CC1`, the outcome is reported as “inactive”. With `CCC(C=C[C@@H]1OC(=O)C=C[C@H]1C)=C[C@H](C)CC=CC(C)=C[C@@H](C)C(=O)[C@@H](C)[C@H](O)[C@@H](C)CC(C)=CC(=O)O` the activity change was 22.5% [at 1.88 µM]. With `CCOC(=O)[C@H](CCc1ccccc1)N[C@H]1CS[C@H](c2cccs2)CN(CC(=O)O)C1=O` the outcome was “inactive”. In the case of `CCCCCCCCCCOc1cc2c(=O)c(C(=O)OCC)c[nH]c2cc1OCC`, the outcome is reported as “inactive”. With `c1cncc(CN2CCC(n3ncc4c(N5CCOCC5)nc(-c5ccc6[nH]ccc6c5)nc43)CC2)c1` the outcome was “inactive”. With `FC(F)c1nc2ccccc2n1-c1nc(N2CCOCC2)nc(N2CCOCC2)n1` the outcome was “inactive”. Molecule `CCCCCCOC(=O)C1(O)CC2OC1(C)n1c3ccccc3c3c4c(c5c6ccccc6n2c5c31)C(=O)NC4` (stereo not given) has an activity change of 34.6% [at 1.88 µM]. With `CCS(=O)(=O)Nc1ccc2[nH]c(O)c(C(=Nc3ccc(CN4CCCCC4)cc3)c3ccccc3)c2c1` the outcome was “inactive”. For `COC(=O)[C@]12CCC(C)(C)C[C@@H]1[C@@H]1C(=O)C=C3[C@@]4(C)C=C(C#N)C(=O)C(C)(C)[C@@H]4CC[C@@]3(C)[C@]1(C)CC2`, the outcome was “inactive”. For `Cn1c2ccccc2c2c3c(c4c5ccccc5n(CCC#N)c4c21)CNC3=O`, the outcome was “inactive”. For `Cc1[nH]c2ccccc2c1CCNCc1ccc(C=CC(=O)NO)cc1`, the outcome was “inactive”. With `C#Cc1cccc(Nc2ncnc3cc(OC)c(OCCCCCCC(=O)NO)cc23)c1` the outcome was “inactive”. In the case of `Cn1cc(C2=C(c3c4n(c5ccccc35)CCC(CN)C4)C(=O)NC2=O)c2ccccc21` (stereo not given), the outcome is reported as “inactive”. For `CC(C)C[C@H](NC(=O)[C@H](CCc1ccccc1)NC(=O)CN1CCOCC1)C(=O)N[C@@H](Cc1ccccc1)C(=O)N[C@@H](CC(C)C)C(=O)[C@@]1(C)CO1`, the outcome was “inactive”. In the case of `OB1OCc2cc(F)ccc21`, the outcome is reported as “inactive”. For `CC1(C)N=C(N)N=C(N)N1c1ccc(Cl)cc1`, the outcome was “inactive”. For `Clc1ccc2c(N3CCN(CCCN4CCN(c5ccnc6cc(Cl)ccc56)CC4)CC3)ccnc2c1`, the outcome was “inactive”. For `CC[C@H]1OC(=O)[C@H](C)[C@@H](O[C@H]2C[C@@](C)(OC)[C@@H](O)[C@H](C)O2)[C@H](C)[C@@H](O[C@@H]2O[C@H](C)C[C@H](N(C)C)[C@@H]2O)[C@](C)(O)C[C@@H](C)CN(C)[C@H](C)[C@@H](O)[C@]1(C)O`, the outcome was “inactive”. With `C[C@H]1[C@@H](OC(=O)CCC(=O)O)O[C@@H]2O[C@@]3(C)CC[C@@H]4[C@H](C)CC[C@@H]1[C@@]24OO3` the outcome was “inactive”. With `Cn1c(=O)n(-c2ccc(C(C)(C)C#N)cc2)c2c3cc(-c4cnc5ccccc5c4)ccc3ncc21` the outcome was “inactive”. In the case of `C[C@H]1c2cccc(O)c2C(O)=C2C(=O)[C@]3(O)C(O)=C(C(N)=O)C(=O)[C@@H](N(C)C)[C@@H]3[C@@H](O)[C@@H]21`, the outcome is reported as “inactive”. In the case of `COc1cc(NC(C)CCCN)c2ncccc2c1` (stereo not given), the outcome is reported as “inactive”. For `COCCn1c2c([n+](Cc3cnccn3)c1C)C(=O)c1ccccc1C2=O`, the outcome was “inactive”. With `CS(=O)(=O)CCNCc1ccc(-c2ccc3ncnc(Nc4ccc(OCc5cccc(F)c5)c(Cl)c4)c3c2)o1` the outcome was “inactive”. For `CCN[C@H]1C[C@H](C)S(=O)(=O)c2sc(S(N)(=O)=O)cc21`, the outcome was “inactive”. In the case of `CC[C@H]1OC(=O)[C@H](C)C(=O)[C@H](C)[C@@H](O[C@H]2O[C@H](C)C[C@H](N(C)C)[C@@H]2O)[C@](C)(OC)C[C@@H](C)C(=O)[C@H](C)[C@H]2N(CCCCn3cnc(-c4cccnc4)c3)C(=O)O[C@]12C`, the outcome is reported as “inactive”. For `CC1(CN2CCC(n3c(=O)[nH]c4ccccc43)CC2)OCc2ccccc2-n2cccc21` (stereo not given), the outcome was “inactive”. In the case of `CC(C=CC(=O)NO)=C[C@@H](C)C(=O)c1ccc(N(C)C)cc1`, the outcome is reported as “inactive”. With `Cc1cn[nH]c1` the outcome was “inactive”. For `COc1cc2c(Oc3ccc(NC(=O)C4(C(=O)Nc5ccc(F)cc5)CC4)cc3F)ccnc2cc1OCCCN1CCOCC1`, the outcome was “inactive”.
